Several values for one entry are separate records, joined by “and”; a condition that tells them apart may be missing. Equal values may be shown once. About 8,500 (2.5%) of roughly 340,000 compounds were called active.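 Rule for the calls: active = melting temperature shift of at least 10% of the positive control shift, at one fixed dose; inactive = the rest.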 The sample as a whole holds a higher share of actives than the screen did.
What follows are compounds tested on Glutamate receptor ionotropic, NMDA 3A (GRIN3A) ligand-binding domain (assay: binders of NR3A ligand-binding domain, primary screen, biophysical, differential scanning fluorimetry, uHTS (AID 1259313)). Details: NR3A LBD differential scanning fluorimetry, at 25 µM, hits give high values, 0% = protein alone, 100% = glycine-bound protein.

Tm shift relative to glycine control, inactive:
Cc1ccc(NC(=O)c2cnc(SCC(=O)NCC3CCCO3)n(C)c2=O)cc1 (centres undefined) -0.94%
O=C(NN1C(=O)C2C3C=CC(O3)C2C1=O)c1ccccc1 (centres undefined) -2.22%
C=CCC1(C#N)C(=S)NC(C)=C(C(=O)OCC)C1c1ccccc1 (centres undefined) -1.45%
O=C(NNC(=O)c1ccc2ccccc2c1)c1ccc(Cl)cc1 -1.56%
COc1ccc(C(=O)Nc2cccc(S(C)(=O)=O)c2)cc1 4.52%
CCCN(CC1COc2ccccc2O1)C(=S)Nc1ccc(C)cc1 (centres undefined) -4.99%
O=C(COc1ccc(/C=N/NC(=O)c2ccc(O)cc2)cc1)Nc1ccc([N+](=O)[O-])cc1 7.26%
COc1ccc2c(CC(=O)OCC(=O)NC(N)=O)coc2c1 -1.31%
COc1ccc(CNC(=O)C2CCN(S(=O)(=O)c3ccc(SC)cc3)CC2)cc1 1%
O=C(COc1nsnc1N1CCOCC1)Nc1ccccc1Cl 1.49%
COc1cccc(-n2cc3c(c2-c2ccccc2)c(=O)n(C)c(=O)n3C)c1 -1.71%
COc1ccc(C2NC(=O)N(C)C(C)=C2[N+](=O)[O-])cc1 (centres undefined) 0%
Cc1nc(SCC(=O)N2CCc3ccccc3C2)c2c(C)c(C)sc2n1 -0.44%
COc1cccc(NC(=O)COC(=O)/C=C/c2ccco2)c1 -0.92%
COC(=O)c1ccccc1NC(=O)Cc1ccccc1OC -0.63%
CCN(CC)c1ccc(C(=O)N/N=C(\C)c2cccc(OC)c2)cc1 2.58%
Cc1cc(N2C(=O)c3ccc(C(=O)NCc4ccccc4)cc3C2=O)no1 -0.54%
CCOC(=O)c1ccccc1NC(=O)CSc1nc2c(sc(=S)n2CC)c(=O)[nH]1 2.58%
CSc1nc2c(c(=O)[nH]1)C(c1cccc(Cl)c1Cl)CC(=O)N2 (centres undefined) -1.69%
O=C(OC1CCCCC1=O)c1cccc(S(=O)(=O)NCc2ccccc2)c1 (centres undefined) -0.25%
CCOc1ccc(N/C=C/C(=O)c2ccccc2)cc1 -12.3%
CCCN(CCC)S(=O)(=O)c1cc2c(cc1Br)CCN2C(=O)CC -0.99%
Cc1ccccc1NC(=O)C(C)c1ccc(-c2ccccc2)c(F)c1 (centres undefined) -4.35%
COc1ccccc1CNC(=O)C1CCN(S(=O)(=O)c2ccc3c(c2)OCCO3)CC1 6.45%
CCOc1ccc(CN2CCN(Cc3ccc(C)o3)CC2CCO)cc1 (centres undefined) 1.84%
Cc1cccc(OCCC(=O)Nc2cc(S(=O)(=O)N3CCCCC3)ccc2N2CCOCC2)c1 6.71%
COc1ccc(CC(=O)N/N=C/c2cc([N+](=O)[O-])cc(Br)c2O)cc1 7.97%
COc1cc(CNC2CCCCC2)c(Br)cc1OC1CCCC1 -0.72%
CCOc1ccc(N/C(N)=N/c2nc(C)c(C)c(=O)[nH]2)cc1 2.12%
N#Cc1ccc(C(c2nnnn2CCc2ccccc2)N2CCCCCC2)cc1 (centres undefined) 1.53%
CSc1cc(C)[nH]c(=O)n1 1.65%
CCCC1=Nc2cc(C(=O)NCc3ccco3)ccc2Sc2ccccc21 -20.6%
CCCCC1(C(=O)OCC)NC(c2ccc(O)cc2)C2C(=O)N(c3ccccc3)C(=O)C21 (centres undefined) -1.17%
C=C(C)COc1ccc(-c2ncncc2-c2ccc(OC)cc2)c(O)c1 -1.75%
O=C(NNC(=O)c1ccc(-n2cncn2)c([N+](=O)[O-])c1)c1ccccc1 3.86%
CS(=O)(=O)N(Cc1ccccc1)c1ccc(C(=O)NN=C2CCCCCC2)cc1 0.85%
O=C(/C=C/c1ccccc1Cl)Nc1ccc(S(=O)(=O)Nc2ncccn2)cc1 3.4%
NC(=O)CSc1c[nH]c2ccccc12 0.83%
COc1cccc(CNC(=O)CCC2CCCN(Cc3ccc(OC(F)F)cc3)C2)c1 (centres undefined) 1.06%
CC(C)C(=O)Nc1cccc(C(=O)Nc2ccc3c(c2)OCO3)c1 -22.3%
CCN1C(=O)C(C(=O)NC(C)c2ccccc2)C2CC1(C)Oc1ccccc12 (centres undefined) -1.26%
CSc1ccccc1-c1nnc(-c2ccc(Cl)cc2)o1 0.54%
O=C(Nc1ccccc1F)c1cc(S(=O)(=O)N2CCCCC2)cs1 -1.16%
C/C(=N\NS(=O)(=O)c1ccccc1)c1c(O)cc(C)oc1=O 5.22%
O=C(Cc1cccs1)Nc1ccc([N+](=O)[O-])cc1 0.1%
O=C(Nc1nccs1)C1CCCN1S(=O)(=O)c1cccc2cccnc12 (centres undefined) 0.08%
Cc1ccccc1-n1c(C)cc(/C=C2\NC(=O)NC2=O)c1C -2.81%
O=C1NC(c2ccc(-c3ccccc3[N+](=O)[O-])o2)C(C(=O)c2ccc(Cl)cc2)C(O)(C(F)(F)F)N1 (centres undefined) -17.2%
O=C(O)c1ccc(/C=N/NC(=O)c2ccc(Br)cc2)cc1 -0.55%
Cc1ccc(-c2cc(=O)[nH]c(NCc3ccccc3)n2)cc1 -1.01%
Cc1ccc(-n2ncc3c(=O)[nH]cnc32)c(C)c1 -2.15%
CC1CCCC(NC(=O)c2cc(S(=O)(=O)N3CCCCC3)ccc2Cl)C1C (centres undefined) -1.61%
COc1ccc(N2C(=O)C(CC(=O)Nc3ccccc3)N(Cc3ccc(OC)c(OC)c3)C2=O)cc1 (centres undefined) -3.64%
CCSc1nnc(SCC(=O)NNC(=O)c2ccccc2F)s1 0.44%
Cc1ccccc1N/C(SCc1ccc(Cl)cc1)=C(/C#N)C(N)=O -24%
CC(NC(=O)C(=O)N/N=C/c1ccc(Cl)cc1)c1ccccc1 (centres undefined) -8.19%
O=C(Nc1ccc(C(=O)O)cc1)/C(=C/c1ccc([N+](=O)[O-])cc1)NC(=O)c1ccccc1 0.77%
C=CCn1c(P(C)(=O)O)nc2ccccc21 -0.35% and 1.55%
O=C(O)CCCC(=O)Nc1ccccc1-n1ccnc1 -2.48%
N#CCCN(C(=O)COC(=O)C1CCN(c2ccc(C(F)(F)F)cn2)CC1)c1ccc(F)cc1 1.13%
Cc1ccc(S(=O)(=O)N2CCN=C2SCc2c(F)cccc2Cl)cc1 0.68%
Fc1ccc2nc(Nc3nc4c(s3)CCCC4)sc2c1 -1.71%
Cn1c(=O)[nH]c(=O)c2c1nc(CN1CCN(c3ccccc3F)CC1)n2CCc1ccccc1 -1.61%
CO[C@@H]1[C@@H](OC(N)=O)[C@@H](O)C(Oc2ccc3c(O)c(NC(=O)c4ccc(O)c(CC=C(C)C)c4)c(=O)oc3c2C)OC1(C)C (some centres undefined) -12.2%
Cc1ccc(N(CC(=O)Nc2cc(C)cc(C)c2)S(=O)(=O)c2cccc3nonc23)cc1 -1.49%
Cc1ccc(-n2nc3c(=O)n(C(C)C(=O)NCc4ccc5c(c4)OCO5)nc(C)c3c2C)cc1 (centres undefined) 0%
Cc1cc(Cl)ccc1OCCCC(=O)Nc1cccc(-n2cnnn2)c1 4.11%
CCC(C)(C)NC(=O)CN(C(=O)CCC(=O)Nc1nccs1)c1ccc2c(c1)OCO2 -1.69%
O=C(NCc1ccccn1)C1CCN(S(=O)(=O)c2ccc(Br)cc2)CC1 -1.11%
COc1cccc(CNC(=O)c2nnn(CC(=O)Nc3cc(Cl)ccc3C)c2N)c1 2.58%
CN(C)CCNc1ccc(-c2n[nH]c(=O)c3ccccc23)cc1[N+](=O)[O-] -4.51%
Cc1ccc(OCC(=O)N2CCN(C(=O)c3cccnc3)CC2)cc1 -1.15%
Cc1cccc(Nc2nc3c(S(=O)(=O)c4ccccc4)nnn3c3ccccc23)c1C 1.31%
FC(F)(F)c1ccc(-c2cccc3c2C2CC3CCN2Cc2ccccc2)cc1 (centres undefined) 0.87%
O=C(CCN1C(=O)C2C3C=CC(C3)C2C1=O)Oc1ccc2ccccc2c1 (centres undefined) -2.31%
CC1CCCN(C(=O)c2cc(-c3ccco3)nc3ccccc23)C1 (centres undefined) 1.06%
CC(C)(C)NC(=O)NC(=O)COC(=O)C1c2ccccc2Oc2ccccc21 -5.02%

Tm shift relative to glycine control, active:
O=C(CN1C(=O)C2C3C=CC(C3)C2C1=O)Nc1nc(-c2ccccn2)cs1 (centres undefined) 17.6%
O=C(COC(=O)C1CCN(S(=O)(=O)c2ccc3c(c2)OCCO3)CC1)Nc1ccccc1OC(F)F 10.1%
Cc1c(-c2ccccc2)n[nH]c1C(=O)N=Nc1c(O)[nH]c2ccccc12 13.9%
O=C(CSc1nc2ccc([N+](=O)[O-])cc2[nH]1)c1ccc(Cl)cc1 18.5%
CC(=O)Nc1cccc(-c2csc(Nc3cccc(C)n3)n2)c1 11.8%
C=CCSc1nsc(NC(=O)Nc2cccc(C(C)=O)c2)n1 15.6%
COc1ccc(/C=C2/C(=O)OCc3cc(OC)c(OC)cc32)c(OC)c1 24.2%
C=CCc1cccc(/C=N/NC(=O)COc2ccc(-n3cnnn3)cc2)c1O 24.6%
C/C(=N/Nc1ccc(Cl)cc1)c1cnnc(-c2ccccc2)n1 10.3%
CCCCN(CC)C(=S)Nc1ccc2nc3n(c(=O)c2c1)CCCCC3 11%
Oc1ccc(-c2cccc(-c3ccc(O)cc3)c2)cc1 31.9%
COc1ccccc1C1C(C#N)=C(N)Oc2c1c(-c1ccccc1)nn2-c1ccccc1 (centres undefined) 22.2%
COC(=O)C1=C(C)N(C)C(C)=C(C(=O)OC)C1c1cccc(Br)c1 10.9%
O=C(O)c1ccccc1N=N/C(=N/Nc1cc(S(=O)(=O)O)ccc1O)c1ccccc1 25.2%
C/C(N)=C(/C#N)C(=O)COC(=O)c1cc(-c2cccc(Br)c2)nc2ccccc12 30.1%
CCCCc1ccc(NC(=O)CN2C(=O)NC(Cc3ccccc3)C2=O)cc1 (centres undefined) 38.2%
Cc1cccc(OCc2ccc(C(=O)Nc3ccc(F)cc3)cc2)c1 13.3%
COc1cccc(/C=N/Nc2ccc(S(=O)(=O)Nc3ccccc3C(=O)O)cc2[N+](=O)[O-])c1O 22.4%
O=C(NN=Cc1ccccc1O)NN=Cc1ccccc1O 29.9%
CC(=O)Nc1ccc(S(=O)(=O)NC(C)C(=O)OCCOc2ccc(F)cc2)cc1 (centres undefined) 22.1%
O=C(COC(=O)CSc1nnc(-c2ccc(Cl)cc2)o1)Nc1cc(Cl)cc(Cl)c1 19.4%
Cc1cccc(NC(=S)NCc2ccc3[nH]c4c(c3c2)CCCC4)c1 16.4%
